Reference: PubChem BioAssay (NCATS)
Inconclusive results are not listed. Active and inactive are the calls of the source. Calls follow the shape of the dose curve; as a rule, active = well fitted curve in the direction sought with a large enough effect; inconclusive = small, poorly fitted or top-dose-only effect, or another doubt; inactive = no such curve, though single readings can be large; an effect the other way counts as inactive or inconclusive.

Tests used:
MCC-13 = assay: qHTS assay to identify novel small-molecules to repurpose for Merkel cell carcinoma treatment (AID 1296009); conditions: MCC and control cell lines, CellTiter-Glo viability, 72 h; series mostly up to 46 µM; also: nearly all actives have a fitted effect of over 60% in size
Method in brief: (§1)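 qHTS format: cells treated with library compounds in DMSO across 8 (NPC) or 11 (MIPE) concentrations. Readout after 72 hr at 37 degree celsius was CellTiter-Glo luminescence.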

MCC-26 = assay: as above; conditions: MCC and control cell lines, CellTiter-Glo viability, 72 h; series mostly up to 46 µM
Method in brief: as §1

MKL-1 = assay: as above; conditions: MCC and control cell lines, CellTiter-Glo viability, 72 h; series mostly up to 46 µM
Method in brief: as §1

MKL-2 = assay: as above; conditions: MCC and control cell lines, CellTiter-Glo viability, 72 h; series mostly up to 46 µM
Method in brief: as §1

NIH3T3 = assay: as above; conditions: MCC and control cell lines, CellTiter-Glo viability, 72 h; at 44.8 µM (top of the series) unless noted
Method in brief: as §1

UISO = assay: as above; conditions: MCC and control cell lines, CellTiter-Glo viability, 72 h; series mostly up to 46 µM
Method in brief: as §1

WaGa = assay: as above; conditions: MCC and control cell lines, CellTiter-Glo viability, 72 h; series mostly up to 46 µM
Method in brief: as §1

C33A = assay: Primary qHTS to identify gynecologic anti-cancer compounds using libraries of approved drugs and bioactive compounds (AID 1345084); conditions: Gynecologic cancer cell panel viability, ATPlite luminescence, 48 h; series mostly up to 57.5 µM; also: nearly all actives have a fitted effect of over 55% in size
Method in brief: (§2)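 Luminescence from the ATPlite ATP-monitoring reagent indicates viable cell number; lower signal means cytotoxicity. Cells received compound 16 h after seeding and were exposed for 48 h across five concentrations.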

CAOV3 = assay: as above; conditions: Gynecologic cancer cell panel viability, ATPlite luminescence, 48 h; series mostly up to 57.5 µM
Method in brief: as §2

CASKI = assay: as above; conditions: Gynecologic cancer cell panel viability, ATPlite luminescence, 48 h; series mostly up to 57.5 µM
Method in brief: as §2

Es-2 = assay: as above; conditions: Gynecologic cancer cell panel viability, ATPlite luminescence, 48 h; series mostly up to 57.5 µM
Method in brief: as §2

HeLa = assay: as above; conditions: Gynecologic cancer cell panel viability, ATPlite luminescence, 48 h; series mostly up to 57.5 µM
Method in brief: as §2

Hek293T [1] = assay: as above; conditions: Gynecologic cancer cell panel viability, ATPlite luminescence, 48 h, control line for the selectivity index; series mostly up to 57.5 µM
Method in brief: as §2

JEG-3 = assay: as above; conditions: Gynecologic cancer cell panel viability, ATPlite luminescence, 48 h; series mostly up to 57.5 µM
Method in brief: as §2

OV90 = assay: as above; conditions: Gynecologic cancer cell panel viability, ATPlite luminescence, 48 h; series mostly up to 57.5 µM
Method in brief: as §2

PA-1 = assay: as above; conditions: Gynecologic cancer cell panel viability, ATPlite luminescence, 48 h; series mostly up to 57.5 µM
Method in brief: as §2

SKOV3 = assay: as above; conditions: Gynecologic cancer cell panel viability, ATPlite luminescence, 48 h; series mostly up to 57.5 µM
Method in brief: as §2

Tov-21-G = assay: as above; conditions: Gynecologic cancer cell panel viability, ATPlite luminescence, 48 h; series mostly up to 57.5 µM
Method in brief: as §2

Tov112D = assay: as above; conditions: Gynecologic cancer cell panel viability, ATPlite luminescence, 48 h; series mostly up to 57.5 µM
Method in brief: as §2

HEK293T [2] = assay: qHTS assay to identify novel small-molecules to repurpose for Merkel cell carcinoma treatment (AID 1296009); conditions: MCC and control cell lines, CellTiter-Glo viability, 72 h; at 44.8 µM (top of the series) unless noted; also: nearly all actives have a fitted effect of over 60% in size
Method in brief: as §1

Measured: Potency

CC(=O)N(CC(O)CO)c1c(I)c(C(=O)NCC(O)CO)c(I)c(C(=O)NCC(O)CO)c1I (stereo unspecified)
not listed: HEK293T [2]
inactive: all other assays above

CCN(CC)C(=O)c1cccc(C)c1
not listed: HEK293T [2]
inactive: all other assays above

CC(C(=O)O)c1ccc2c(c1)Cc1cccnc1O2 (stereo unspecified)
not listed: MCC-26 | NIH3T3
inactive: all other assays above

COc1ccccc1OCC(O)CO (stereo unspecified)
not listed: HEK293T [2]
inactive: all other assays above

Cc1cccc(C)c1NC(=O)CC12CCCN1CCC2
not listed: MCC-26 | NIH3T3 | CAOV3
inactive: all other assays above

O=C1C(c2[nH]c3ccccc3c2O)=Nc2ccccc21
not listed: NIH3T3 | UISO | CAOV3
inactive: all other assays above

CC(=O)OCC(=O)[C@@]1(O)CC[C@H]2[C@@H]3CCC4=CC(=O)C=C[C@]4(C)[C@@]3(F)[C@@H](O)C[C@@]21C
not listed: MCC-26 | NIH3T3 | CAOV3 | SKOV3
inactive: all other assays above

CC1CC(OC(=O)c2ccccc2O)CC(C)(C)C1 (stereo unspecified)
not listed: MKL-2 | NIH3T3
inactive: all other assays above

CC(=O)N(CC(O)CN(C(C)=O)c1c(I)c(C(=O)NCC(O)CO)c(I)c(C(=O)NCC(O)CO)c1I)c1c(I)c(C(=O)NCC(O)CO)c(I)c(C(=O)NCC(O)CO)c1I (stereo unspecified)
not listed: HEK293T [2]
inactive: all other assays above

C[C@@H]1O[C@@H](OC[C@H]2O[C@@H](Oc3c(-c4ccc(O)c(O)c4)oc4cc(O)cc(O)c4c3=O)[C@H](O)[C@@H](O)[C@@H]2O)[C@H](O)[C@H](O)[C@H]1O
not listed: MCC-26 | NIH3T3
inactive: all other assays above

Nc1ccc(C(=O)Oc2ccccc2)c(O)c1
not listed: HEK293T [2]
inactive: all other assays above

Cc1c(C(=O)NCCO)[n+](=O)c2ccccc2n1[O-]
not listed: HEK293T [2]
inactive: all other assays above

COC(=O)c1cccnc1
not listed: MCC-26 | NIH3T3 | SKOV3
inactive: all other assays above

Cc1ccccc1N=Nc1ccc(N=Nc2c(O)ccc3ccccc23)c(C)c1
not listed: MCC-26 | NIH3T3 | UISO
inactive: all other assays above

NNc1nnc(NN)c2ccccc12
not listed: HEK293T [2]
inactive: all other assays above
